Test results published in the supplement of paper PMC6607015.
Where a name gives a salt, the structure may show the parent alone.

Key:
Conditions in all cases: compound concentration in added solution (µM; 5 µl added to 20 µl cells): 10; 18 h
A431 [1] = assay: LBPA endosome anti-LBPA integrated intensity (sum per cell), Z-score; higher = more LBPA staining
How it was run: (§1)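 Each value is a Z-score normalised in AcuityXpress from per-cell integrated LBPA or filipin intensity, taken over the whole cell or within LBPA endosomes. Duplicate 384-well imaging plates held 5 µl of 10 µM compound solution, onto which 3,500 HeLa MZ or A431 cells in 20 µl were seeded per well. After 18 h the cells were fixed in 4% PFA, stained with 6C4 anti-LBPA antibody, filipin, propidium iodide and CellTracker green, imaged four times per well at 20× and segmented in MetaXpress.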

HeLa MZ [2] = assay: as above
How it was run: as §1

A431 [3] = assay: whole-cell filipin (free cholesterol) integrated intensity, Z-score; higher = more cholesterol staining
How it was run: as §1

HeLa MZ [4] = assay: as above
How it was run: as §1

A431 [5] = assay: filipin (cholesterol) integrated intensity within LBPA endosomes, Z-score; higher = more cholesterol in LBPA endosomes
How it was run: as §1

HeLa MZ [6] = assay: as above
How it was run: as §1

Row | Compound | LBPA endosome anti-LBPA integrated intensity (z-score) (A431 [1]) | LBPA endosome anti-LBPA integrated intensity (z-score) (HeLa MZ [2]) | whole-cell filipin (z-score) (A431 [3]) | whole-cell filipin (z-score) (HeLa MZ [4]) | filipin (z-score) (A431 [5]) | filipin (z-score) (HeLa MZ [6])
1 | CO[C@H]1/C=C/O[C@@]2(C)Oc3c(C)c(O)c4c(O)c(c(/C=N/N5CCN(C6CCCC6)CC5)c(O)c4c3C2=O)NC(=O)/C(C)=C\C=C\[C@H](C)[C@H](O)[C@@H](C)[C@@H](O)[C@@H](C)[C@H](OC(C)=O)[C@@H]1C [Rifapentine] | -0.344 | -0.538 | -0.546 | -0.401 | -0.461 | -0.486
2 | CCN(CC)CCNC(=O)c1cc(Br)c(N)cc1OC [Bromopride] | -0.305 | 0.899 | -0.269 | 0.199 | -0.333 | 0.158
3 | NS(=O)(=O)c1cc2c(cc1C(F)(F)F)NCNS2(=O)=O [Hydroflumethiazide] | -0.486 | -0.967 | -0.738 | -0.664 | -0.455 | -0.522
4 | CS(=O)(=O)c1ccc([C@@H](O)[C@@H](CO)NC(=O)C(Cl)Cl)cc1 [Thiamphenicol] | -0.461 | -0.533 | -0.551 | -0.526 | -0.439 | -0.625
5 | Clc1ccc(C(Cn2ccnc2)OCc2c(Cl)cccc2Cl)c(Cl)c1 (centres undefined) [Isoconazole] | -0.0559 | 1.26 | -0.00171 | -0.264 | 0.0343 | 0.0567
6 | CCN(CC)CCOC(=O)c1ccc(N)cc1 [Procaine hydrochloride] | -0.324 | 0.381 | -1.04 | -0.86 | -0.492 | -0.418
7 | Nc1nc2c(ncn2COCCO)c(=O)[nH]1 [Acyclovir] | -0.598 | -1.1 | -1.13 | -0.395 | -0.557 | -0.66
8 | CCOC(=O)c1ccc(OC(=O)CCCCCNC(=N)N)cc1 [Gabexate mesilate] | -0.44 | 0.019 | 0.196 | 0.0139 | -0.481 | -0.456
9 | CCN(CC)C(=O)c1ccc(O)c(OC)c1 [Ethamivan] | -0.477 | -0.0996 | -0.452 | 0.274 | -0.43 | -0.268
10 | O=C(CCCN1CCC(O)(c2ccc(Cl)cc2)CC1)c1ccc(F)cc1 [Haloperidol] | 2.66 | 2.75 | 1.61 | 0.834 | 2.42 | 2.21
11 | CC(=O)N[C@@H](CS)C(=O)O [Acetylcysteine] | -0.477 | -0.307 | -0.0556 | -0.751 | -0.4 | -0.456
12 | Cc1c(OCC(F)(F)F)ccnc1C[S+]([O-])c1nc2ccccc2[nH]1 (centres undefined) [Lansoprazole] | -0.504 | 0.142 | 0.199 | 0.176 | -0.31 | -0.222
13 | CC(=O)Oc1cc(C(F)(F)F)ccc1C(=O)O [Triflusal] | -0.556 | -0.553 | -0.393 | 0.0625 | -0.513 | -0.544
14 | CN[C@@H]1[C@H](O[C@H]2[C@H](O[C@H]3[C@H](O)[C@@H](O)[C@H](N=C(N)N)[C@@H](O)[C@@H]3N=C(N)N)O[C@@H](C)[C@]2(O)C=O)O[C@@H](CO)[C@H](O)[C@H]1O [Streptomycin sulfate] | -0.673 | -1.38 | -0.979 | -0.78 | -0.577 | -0.576
15 | COC(=O)N/N=C/c1c[n+]([O-])c2ccccc2[n+]1[O-] [Carbadox] | -0.532 | -0.164 | -0.439 | -0.327 | -0.53 | -0.532
16 | CC1(C)S[C@@H]2[C@H](NC(=O)[C@H](N)c3ccccc3)C(=O)N2[C@H]1C(=O)O [Ampicillin trihydrate] | -0.606 | -0.403 | -0.896 | -0.707 | -0.569 | -0.702
17 | O=c1[nH]c(=O)n([C@H]2C[C@H](O)[C@@H](CO)O2)cc1C(F)(F)F [Trifluridine] | -0.394 | 0.648 | 3.04 | 3.8 | -0.544 | -0.762
18 | Cc1c(N(C)CS(=O)(=O)O)c(=O)n(-c2ccccc2)n1C [Dipyrone] | -0.646 | -1.3 | -0.336 | -0.214 | -0.539 | -0.551
19 | CC(NCCc1ccc(O)cc1)C(O)c1ccc(O)cc1 (centres undefined) [Ritodrine hydrochloride] | -0.357 | 0.237 | -0.158 | -0.199 | -0.481 | -0.491
20 | CCN(CC)CCOc1ccc(C(=C(Cl)c2ccccc2)c2ccccc2)cc1 [Clomiphene citrate (Z,E)] | 1.86 | 0.54 | 0.0851 | 1.03 | 2.72 | 3.06
21 | CC/C(=C(/CC)c1ccc(O)cc1)c1ccc(O)cc1 [Diethylstilbestrol] | -0.432 | -0.702 | -0.0535 | -0.813 | -0.37 | -0.493
22 | Cc1cnc(C(=O)O)c[n+]1[O-] [Acipimox] | -0.468 | -0.426 | -0.532 | -0.464 | -0.503 | -0.519
23 | CC1COc2c(N3CCN(C)CC3)c(F)cc3c(=O)c(C(=O)O)cn1c23 (centres undefined) [Ofloxacin] | -0.519 | -0.166 | -0.939 | 0.125 | -0.532 | -0.106
24 | C[N+](C)(C)CCOC(N)=O [Carbachol] | -0.538 | -0.848 | -0.548 | -0.381 | -0.44 | -0.42
25 | Nc1ccc(S(=O)(=O)NC(=O)c2ccccc2)cc1 [Sulfabenzamide] | -0.476 | -1.38 | -0.453 | -0.0901 | -0.451 | -0.401

Row | Compound | LBPA endosome anti-LBPA integrated intensity (z-score) (A431 [1]) | LBPA endosome anti-LBPA integrated intensity (z-score) (HeLa MZ [2]) | whole-cell filipin (z-score) (A431 [3]) | whole-cell filipin (z-score) (HeLa MZ [4]) | filipin (z-score) (A431 [5]) | filipin (z-score) (HeLa MZ [6])
26 | CO[C@H]1/C=C/O[C@@]2(C)Oc3c(C)c(O)c4c(O)c(c(/C=N/N5CCN(C)CC5)c(O)c4c3C2=O)NC(=O)/C(C)=C\C=C\[C@H](C)[C@H](O)[C@@H](C)[C@@H](O)[C@@H](C)[C@H](OC(C)=O)[C@@H]1C [Rifampicin] | -0.422 | -0.231 | -0.651 | -0.372 | -0.402 | -0.338
27 | CC(=O)O[C@]1(C(C)=O)CC[C@H]2[C@@H]3C=C(Cl)C4=CC(=O)[C@@H]5C[C@@H]5[C@]4(C)[C@H]3CC[C@@]21C [Cyproterone acetate] | -0.264 | 0.704 | 0.568 | 0.591 | 0.113 | 0.108
28 | Cc1ccccc1C(OCCN(C)C)c1ccccc1 (centres undefined) [Orphenadrine hydrochloride] | -0.188 | 0.0858 | -0.344 | 1.02 | 0.191 | 0.681
29 | Nc1cc(-c2ccncc2)c[nH]c1=O [Amrinone] | -0.468 | -0.737 | -0.578 | -0.805 | -0.461 | -0.541
30 | COc1c(N2CCNC(C)C2)c(F)cc2c(=O)c(C(=O)O)cn(C3CC3)c12 (centres undefined) [Gatifloxacin] | -0.517 | 0.0619 | -0.124 | 0.333 | -0.446 | 0.0101
31 | CCOC(=O)C1=C(C)NC(C)=C(C(=O)OC)C1c1cccc(Cl)c1Cl (centres undefined) [Felodipine] | -0.574 | -0.618 | -0.869 | -0.774 | -0.49 | -0.476
32 | CC[C@H](C)C(=O)O[C@H]1C[C@H](O)C=C2C=C[C@H](C)[C@H](CC[C@@H](O)C[C@@H](O)CC(=O)O)[C@H]21 [Pravastatin] | 1.48 | 0.0503 | -0.289 | -0.634 | 0.0167 | -0.441
33 | CC[C@H]1OC(=O)[C@H](C)[C@@H](O[C@H]2C[C@@](C)(OC)[C@@H](O)[C@H](C)O2)[C@H](C)[C@@H](O[C@@H]2O[C@H](C)C[C@H](N(C)C)[C@H]2O)[C@](C)(O)C[C@@H](C)[C@@H]2N[C@@H](COCCOC)O[C@H]([C@H]2C)[C@]1(C)O [Dirithromycin] | -0.436 | -0.0354 | -0.786 | -0.252 | -0.507 | -0.38
34 | CCOC(=O)[C@H](CCc1ccccc1)N[C@@H](C)C(=O)N1CCC[C@H]1C(=O)O [Enalapril maleate] | -0.644 | -2 | -1.09 | -0.795 | -0.578 | -0.713
35 | CCN1CCN(C(=O)N[C@@H](C(=O)N[C@@H]2C(=O)N3C(C(=O)O)=C(CSc4nnnn4C)CS[C@H]23)c2ccc(O)cc2)C(=O)C1=O [Cefoperazone dihydrate] | -0.512 | -0.941 | -0.712 | -0.226 | -0.522 | -0.518
36 | NC1CCN(c2c(F)cc3c(=O)c(C(=O)O)cn(C4CC4)c3c2Cl)C1 (centres undefined) [Clinafloxacin] | -0.36 | 0.512 | -0.328 | -0.333 | -0.437 | -0.286
37 | CN1CCCN=C1/C=C/c1cccc(O)c1 [Oxantel pamoate] | -0.563 | -0.852 | -0.857 | -0.729 | -0.5 | -0.659
38 | CC(=O)Oc1ccccc1C(=O)Oc1ccccc1C(=O)O [Acetylsalicylsalicylic acid] | -0.367 | -0.319 | -0.583 | -0.226 | -0.456 | -0.52
39 | O=C(c1ccc(OCCN2CCCCC2)cc1)c1c(-c2ccc(O)cc2)sc2cc(O)ccc12 [Raloxifene hydrochloride] | 2.74 | 1.35 | 1.48 | 2.28 | 3.61 | 5.61
40 | O=C(O)Cc1sc(-c2ccccc2)nc1-c1ccc(Cl)cc1 [Fentiazac] | -0.661 | -1.44 | -0.809 | -0.504 | -0.591 | -0.756
41 | OCCOCCN1CCN(C(c2ccccc2)c2ccc(Cl)cc2)CC1 (centres undefined) [Hydroxyzine dihydrochloride] | 0.255 | 0.53 | 0.266 | -0.465 | 0.492 | 0.489
42 | O=C(CCNNC(=O)c1ccncc1)NCc1ccccc1 [Nialamide] | -0.371 | 0.29 | -0.078 | -0.132 | -0.403 | -0.566
43 | CCN(CC)CCNC(=O)c1cc(S(C)(=O)=O)ccc1OC [Tiapride hydrochloride] | -0.48 | 0.333 | -0.576 | -0.522 | -0.565 | -0.513
44 | CC1(C)S[C@@H]2[C@H](NC(=O)Cc3ccccc3)C(=O)N2[C@H]1C(=O)O [Benzathine benzylpenicillin] | -0.419 | 0.43 | 0.0117 | 0.113 | -0.376 | -0.279
45 | C=CCOc1ccccc1OCC(O)CNC(C)C (centres undefined) [Oxprenolol hydrochloride] | -0.0805 | 0.635 | 0.289 | 0.262 | -0.232 | -0.267
46 | CCC[C@@H]1C[C@@H](C(=O)N[C@@H]([C@H]2O[C@H](SC)[C@H](O)[C@@H](O)[C@H]2O)[C@@H](C)O)N(C)C1 [Lincomycin hydrochloride] | -0.565 | -0.696 | -0.903 | -1.08 | -0.504 | -0.682
47 | Nc1ncnc2c1ncn2[C@@H]1O[C@H](CO)[C@@H](O)[C@@H]1O [Vidarabine] | -0.521 | 0.0226 | -0.393 | 0.669 | -0.496 | -0.54
48 | O=C(CCCN1CCN(c2ccccn2)CC1)c1ccc(F)cc1 [Azaperone] | -0.0879 | 0.592 | 0.0723 | 0.216 | -0.168 | 0.329
49 | CC(COc1ccccc1)NC(C)C(O)c1ccc(O)cc1 (centres undefined) [Isoxsuprine hydrochloride] | -0.187 | 0.869 | -0.214 | -0.465 | -0.444 | -0.378
